Screening data deposited in PubChem BioAssay by several laboratories.
Most compounds without a hit are left out; they make up all but 4.3% or so of the library.
Wnt bcat act: Wnt/beta-catenin pathway activation. 300,000 compounds, 1.2% hits. Wnt/beta-catenin reporter cell assay, activator, plate reader. AID 743398. activation, % at 9.35 µM; in the data active = activation above about 30%, passing the limit was not always enough;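 also: 0% = neutral control wells and 100% = positive control wells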
esBAF inh: SWI/SNF esBAF complex inhibition; 350,000 compounds, 2% hits; reporter increase, % at 12.5 µM; AID 602393; mouse ES cells, Bmi1-luciferase knock-in reporter, 24 h; 100% = twice the neutral-well signal; in the data active = activation above about 40%;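 also: 0% = median of the plate's neutral control wells and 100% = double that signal; a rise in the Bmi1 reporter signal indicates esBAF inhibition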
SMARCA2 act: activators of SMARCA2 function. activation, % at 9.1 µM. MG213 cells, MMTV-luciferase reporter, dexamethasone, overnight. 370,000 compounds, 1% hits; in the data active = activation above about 7.8%;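 also: 0% = vehicle wells and 100% = reference activator wells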
FGF22 binding-1: binders of recombinant human FGF22 by thermal shift; activity (Tm shift, normalised), % at 9.99 µM; SYPRO orange fluorescence; percent of sucrose octasulfate shift, DMSO zero; 340,000 compounds, 1.5% hits; Q9HCT0;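 active = mean Tm shift, scaled 0 neutral to 100 positive control, at about 1.3% or above, every replicate too, limit read from the data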
Target sequence (Q9HCT0 whole entry, looked up): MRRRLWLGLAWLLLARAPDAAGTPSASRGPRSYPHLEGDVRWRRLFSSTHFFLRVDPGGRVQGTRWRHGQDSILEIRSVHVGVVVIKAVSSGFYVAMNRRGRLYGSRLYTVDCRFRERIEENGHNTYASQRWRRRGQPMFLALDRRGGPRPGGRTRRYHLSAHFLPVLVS
MITF TRPM1 HTS: increases MITF-driven TRPM1 promoter luciferase signal; SK-MEL-5 TRPM1-promoter luciferase, 24 h; % of positive control, neutral wells = 0; activation, % at 12.5 µM; 300,000 compounds, 0.75% hits; AID 588334;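 active = mean activation of at least 80% with every replicate also reaching 80%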;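 also: 0% = neutral control wells and 100% = parthenolide positive control wells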
AF4-AF9 inh: blocks AF4 peptide binding to human AF9 | AlphaScreen, biotin-AF4 peptide binding to FLAG-AF9 | AID 651704 | inhibition, % at 10 µM | P42568 | 350,000 compounds, 0.47% hits;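 active = every replicate reaching a set inhibition limit, whatever the replicate mean, cut at about 25% in these data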;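 also: 0% = plate neutral control median and 100% = total signal loss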
Target sequence (P42568 whole entry, looked up): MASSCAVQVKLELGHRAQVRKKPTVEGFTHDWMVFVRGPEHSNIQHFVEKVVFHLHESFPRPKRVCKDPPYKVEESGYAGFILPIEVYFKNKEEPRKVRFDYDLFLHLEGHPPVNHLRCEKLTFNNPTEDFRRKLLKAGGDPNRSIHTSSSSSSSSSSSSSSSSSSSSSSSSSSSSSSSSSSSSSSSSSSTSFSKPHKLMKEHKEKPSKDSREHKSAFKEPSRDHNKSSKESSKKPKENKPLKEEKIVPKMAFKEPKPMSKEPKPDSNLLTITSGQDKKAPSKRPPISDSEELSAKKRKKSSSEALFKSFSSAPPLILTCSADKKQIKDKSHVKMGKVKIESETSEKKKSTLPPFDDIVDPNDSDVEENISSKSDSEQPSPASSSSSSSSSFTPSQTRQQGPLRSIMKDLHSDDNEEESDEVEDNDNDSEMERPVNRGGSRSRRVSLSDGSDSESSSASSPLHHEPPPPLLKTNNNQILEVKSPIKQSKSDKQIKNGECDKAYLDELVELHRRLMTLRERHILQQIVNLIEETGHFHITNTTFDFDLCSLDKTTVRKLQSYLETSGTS
Ring1 derepress: esBAF inhibition confirmed by Ring1 de-repression | shares compounds with esBAF inh | mouse ESC E14, Ring1 mRNA RT-qPCR fold change | fold change at 33 µM | 550 tested, under 10 active | AID 743176;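 active = Ring1 gene expression raised more than 2-fold over untreated cells in both replicates at either tested dose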;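 also: Ring1 transcript normalised to actin housekeeping signal by TaqMan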
Fgf4 repress: esBAF inhibition confirmed by Fgf4 repression; shares compounds with esBAF inh; 550 compounds, 4% hits; mouse ESC E14, Fgf4 mRNA qPCR fold change; active compounds read low; Fgf4 expression fold change at 33 µM;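 active = Fgf4 expression under 0.8 fold of control in both repeat measurements at one or both tested doses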;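 also: Fgf4 transcript normalised to actin in duplex TaqMan qPCR; cells exposed to compound for 24 h before lysis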
Bmi1 derepress: de-represses Bmi1 in mouse ESCs, confirming esBAF inhibition; shares compounds with esBAF inh; mouse ESE14 ES cells, Bmi1 mRNA qPCR fold; active compounds read high; fold change at 33 µM; 550 tested, under 10 active; AID 743180;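 active = Bmi1 expression fold change above 6 at either tested concentration, seen in replicate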;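 also: higher fold means more Bmi1 de-repression and stronger esBAF inhibition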
A549 cytotox: kills or reduces viability of A549 cells; A549 cytotoxicity, plate reader; AID 743188; cell viability change % (negative = cytotoxic), % at 25 µM, hits read low; shares compounds with esBAF inh; 550 tested, under 10 active; call rule not given here
HepG2 tox SP: cytotoxicity in HepG2 cells. shares compounds with esBAF inh. plate reader; active compounds read low. activity change, negative = inhibition, % at 25 µM. 550 compounds, 4% hits; in the data active = activity change below about -50%
HEK293 tox SP: HEK293 cell cytotoxicity at single point. AID 743190. activity change, negative = inhibition, % at 25 µM, hits read low. plate reader. 550 compounds, 3% hits. shares compounds with esBAF inh; in the data active = activity change below about -38%, passing the limit was not always enough
FGF22 binding-2: binds human FGF22 shifting its melting temperature; shares compounds with FGF22 binding-1; recombinant FGF22 thermal shift, SYPRO orange fluorescence; thermal shift activity, °C (ΔTm) at 38 µM; 1,000 compounds, 2% hits; AID 720646;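 active = fitted rise in melting shift crosses a set limit at or below the top valid dose tested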
FGF22 TSA: binders of human FGF22 by thermal shift. shares compounds with FGF22 binding-1. Thermal shift assay, SYPRO orange, melting temperature shift. Tm shift (activity), % at 38 µM. 50 tested, under 10 active. AID 743017;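 active = compounds whose fitted dose curve of melting temperature shift rises past a set threshold within the tested doses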
TSA no protein: counter-screen for FGF22 binders: compound-only thermal shift, no protein; shares compounds with FGF22 binding-1; compound-only SYPRO orange thermal shift counter-screen; AC50, µM (doses to about 38 µM); 1,000 compounds, 2% hits;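 active = rising signal whose fitted curve reaches the 0.54 level within the top valid dose, showing a melting point, actives reach about 13 µM in these data; inactive = the rest, including activity in the opposite direction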; also: value is where the raw curve crosses a fixed level and not half-maximal
SMARCA2 act conf: SMARCA2 activation, confirmation screen. shares compounds with SMARCA2 act. MG213 cells, MMTV-luciferase with dexamethasone, luminescence, overnight; MG213 cells expressing E1A, Rb sequestered; DMSO wells 0%, reference activator 100%. activation, % at 9.1 µM. 3,500 compounds, 30% hits;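 active = activation above its plate's cutoff, the mean activation of tested wells plus 3 SD, cut at about 7.9% in these data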
GAL4-VP16 Luc: counter-screen for SMARCA2 activators: GAL4-VP16 luciferase reporter activation. 3,500 compounds, 41% hits. HEK293 GAL4-VP16 pG5luc reporter, luciferase luminescence; scaled: DMSO wells 0%, SAHA wells 100%. shares compounds with SMARCA2 act. activation, % at 9.1 µM;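 active = activation above the solvent-only control well mean plus 3 SD, averaged across control plates, cut at about 5.2% in these data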
An asterisk follows results filed as active; i = inactive; ? = inconclusive; · = no result given; [ ] = dose if it differs, or a comment.

SMILES	Wnt bcat act	esBAF inh	SMARCA2 act	FGF22 binding-1	MITF TRPM1 HTS	AF4-AF9 inh	FGF22 binding-2	TSA no protein	others
CCCCNC(=O)c1onc(CSc2ccc(C(C)C)cc2)c1C(=O)O	2	2	0	1.5*	0	-12	-0.034	i
O=C(Nc1cccc(F)c1)N[C@H]1CC[C@@H](CCn2cc(Cc3ccccc3)nn2)O[C@H]1CO	·	6	·	1	·	2	·	·
NC(=O)c1ccsc1NC(=O)COC(=O)Cc1c[nH]c2ccccc12	-2	3	-6	1.8*	-16	3	·	i
O=C(NCc1ccccc1)c1ccc2ccccc2n1	-1	3	0	0	1	-9	·	·
COc1ccc2c3c(n(C)c2c1)[C@H](CO)N(C(=O)Nc1ccc(F)cc1)CC31CCN(Cc2ccccn2)CC1	·	·	·	·	·	13	·	·
CC(=O)N1[C@@H](CO)[C@@H]2c3ccccc3N(C(=O)c3ccc(F)cc3)C[C@@H]21	·	8	·	1.8*	·	0	0.11	i
CN(CCN1CCOCC1)C(=O)c1cc(COc2ccc(F)cc2Cl)on1	7	11	-2	0	·	1	·	·
Nc1cccc(-c2nc3ccc(C(=O)c4ccccc4)cc3[nH]2)c1	11	25	3	13*	·	3	0.031	i	FGF22 TSA=0
COc1ccc(S(=O)(=O)N(NC2=NS(=O)(=O)c3ccccc32)C(=O)C(C)C)cc1	-1	-5	-3	2.6*	-1	-15	-0.066	i
CCOC(=O)C1CCC(CNCc2ccccc2C)CC1 (stereo not drawn)	-2	4	-2	1.6*	18	-1	0.054	i
O=C(OCC(=O)c1ccc(Cl)s1)c1ccc2ccccc2n1	-2	·	-3	1.7*	-1	5	0.031	i
C[C@H]1C2CC(OC(=O)Nc3ccc4c(c3)OCO4)C(C2)[C@H]2CCCCN21 (stereo partly drawn)	·	·	-2	·	·	·	·	·
CN(C)c1ccc(-c2csc(C(O)c3ccccc3)n2)cc1 (stereo not drawn)	-2	61*	6	0	·	10	·	·	Ring1 derepress=1.1;Fgf4 repress=?;Bmi1 derepress=1.7;A549 cytotox=-2;HepG2 tox SP=3;HEK293 tox SP=-1
Cc1cccc(NC(=O)c2ccccn2)c1C	36*	63*	8.3*	·	73	·	·	·	Ring1 derepress=0.79;Fgf4 repress=1;Bmi1 derepress=1.2;A549 cytotox=-14;HepG2 tox SP=-6;HEK293 tox SP=-17;SMARCA2 act conf=13*;GAL4-VP16 Luc=8.4*
Cc1cccc(S(=O)(=O)N2CCCCN3[C@@H](CO)[C@@H](c4ccc(C#C[C@H](C)O)cc4)[C@@H]3C2)c1	·	23	·	1.3*	·	10	-0.087[42 µM]	i
Cc1ccc(C(=O)/C=C/c2ccc(-c3ccc(C)cc3)o2)cc1	-3	·	6	·	0	·	·	·
CSc1nc2ccc(NC(=O)NC(=O)c3c(F)cccc3F)cc2s1	15	·	3	0	·	1	·	·
COC(=O)c1sccc1NC(=O)c1ccc(OC)cc1	8	76*	17*	·	·	·	·	·	Ring1 derepress=1.3;Fgf4 repress=1;Bmi1 derepress=1.9;A549 cytotox=-19;HepG2 tox SP=-13;HEK293 tox SP=-6;SMARCA2 act conf=5;GAL4-VP16 Luc=0
COc1ccccc1NS(=O)(=O)c1cccc(NC(=O)c2cc3ccccc3oc2=O)c1	7	·	8.1*	1.8*	32	-3	-0.009	i	SMARCA2 act conf=4;GAL4-VP16 Luc=9.5*
Cc1ccc(Cl)cc1N1CCN(C(=O)Cc2c(C(=O)O)[nH]c3ccc(Cl)cc23)CC1	-1	6	-1	7.4*	11	-1	0.23	i
O=C(c1cccc(F)c1)N1CCCCN2[C@@H](CO)[C@@H](c3ccc(/C=C/c4ccccc4)cc3)[C@@H]2C1	·	·	·	-1	·	9	·	·
O=C1c2ccccc2CN1c1ccccc1	16	55*	9.7*	0	·	0	·	·	Ring1 derepress=1.3;Fgf4 repress=1;Bmi1 derepress=1.6;A549 cytotox=-14;HepG2 tox SP=-32;HEK293 tox SP=-23;SMARCA2 act conf=11*;GAL4-VP16 Luc=9.8*
O=C(C1CCCC1)N1CCCCN2[C@H](CO)[C@H](c3ccc(C4=CCCC4)cc3)[C@@H]2C1	·	-2	·	0	·	1	·	·
COc1ccc2c(c1OC)C(=O)OC2Nc1nc(-c2cc3cc(Br)ccc3oc2=O)cs1 (stereo not drawn)	51*	65*	9.2*	0	144*	0	·	·	Ring1 derepress=0.99;Fgf4 repress=1;Bmi1 derepress=1.5;A549 cytotox=-17;HepG2 tox SP=-35;HEK293 tox SP=-18;SMARCA2 act conf=12*;GAL4-VP16 Luc=7.9*
CCOc1ccc(NC(=O)CNC(=O)Cc2ccccc2)cc1	1	-6	-3	0	-4	1	·	·
O=C(O)Cc1ccc(NC(=O)c2ccc(Cl)c(Cl)c2)cc1	2	-14	-7	1.8*	8	-2	0.57	i	FGF22 TSA=0
CCNC(=O)C[C@@H]1CC[C@H]2[C@H](COc3ccc(NC(=O)Nc4ccc(Cl)cc4)cc3C(=O)N2C)O1	·	0	·	1.2*	·	1	-0.09	i	FGF22 TSA=0
